The results in this text go back to PubChem BioAssay.

In experiment [1] the test system is Human papillomavirus type 1a protein E7 (residues 44-93). Briefly: HPV1a E7 fragment binders on microarrays, primary screen, biochemical, small-molecule microarray, residues 44-93, 635 nm fluorescence (AID 1108).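 Note: E7 fragment applied at 1 µg/mL in TBST for 1 h at 4 C; score combines spot fluorescence with its signal to noise ratio.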 The conditions noted are these: small-molecule microarray binding, fluorescence 635 nm; higher = more signal.
Experiment [2] in a line: modulators of HCV replicon luciferase signal, primary screen, HCV replication inhibitor project, Huh7 cells, luciferase reporter (AID 1109).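 Note: huh7 hepatoma cells harbouring a luciferase neomycin HCV replicon reporter; luciferase luminescence as measure of HCV replicon replication; test concentration not given here.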 The note with it: 48 h, higher = more signal. Background: Replicon systems follow genome replication, usually without infectious particles.
Experiment [3] addresses Left-right determination factor 2 (Homo sapiens) (UniProt O00292). Briefly: LEFTY2 binders on small-molecule microarrays, primary screen, biochemical, small-molecule microarray, 635 nm fluorescence scan (AID 1110). The note with it: LEFTY2 binding, higher = more signal.
Experiment [4] deals with Calmodulin-1 (Homo sapiens) (UniProt P0DP23). Briefly: CALM1 binders on microarrays, EGTA buffer, profiling panel, biochemical, small-molecule microarray, Cy5-labelled CALM1 (AID 1111).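 Note: labelled calmodulin applied in Tris saline Tween buffer holding calcium plus EGTA and DTT.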 The note with it: Cy5-CALM1 binding fluorescence, higher = more signal.
The target is the same in experiment [5]. Briefly: calcium-bound CALM1 binders on microarrays, profiling panel, artefact control for SMM control-protein annotation, biochemical, small-molecule microarray, Cy5-labelled CALM1, plus calcium (AID 1112).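 Note: score merges spot fluorescence with signal to noise from triplicate slides.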 The conditions noted are these: Cy5-CALM1 binding fluorescence, higher = more signal.
Experiment [6] can be described thus: small-molecule microarray binders of probe aWnt5a, primary screen, biochemical, biotinylated probe, 635/667 nm fluorescence (AID 1113).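 Note: score merges 667 nm fluorescence intensity with signal-to-noise per printed feature.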 The conditions noted are these: higher = more signal.
A short description of experiment [7]: small-molecule microarray binders of probe aShh, primary screen, biochemical, biotinylated probe, 635/667 nm fluorescence (AID 1114).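 Note: probe is biotin-labelled aShh protein from a stem cell growth factor screen; measures binding of labelled protein to compounds printed on the slide; score merges feature fluorescence at 667 nm with signal-to-noise.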 The conditions noted are these: higher = more signal.
Experiment [8] can be described thus: small-molecule microarray binders of probe aNog, primary screen, biochemical, biotinylated probe, 635/667 nm fluorescence (AID 1115).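 Note: probe is biotinylated aNog protein used at 0.15 µg/mL for 1 h at 4 C; z-score combines 667 nm fluorescence of each spot with its signal to noise.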 The conditions noted are these: higher = more signal.
For experiment [9], the target named is Torsin-1A-interacting protein 1 (Homo sapiens) (UniProt Q5JTV8). Briefly: LAP1 binders from COS7 cell lysate, primary screen, small-molecule microarray, 635/667 nm fluorescence (AID 1116). The note with it: COS7-hLAP1 lysate binding, 635 nm fluorescence, higher = more signal.
Sequence of Torsin-1A-interacting protein 1 (Homo sapiens) (Q5JTV8 whole entry, looked up): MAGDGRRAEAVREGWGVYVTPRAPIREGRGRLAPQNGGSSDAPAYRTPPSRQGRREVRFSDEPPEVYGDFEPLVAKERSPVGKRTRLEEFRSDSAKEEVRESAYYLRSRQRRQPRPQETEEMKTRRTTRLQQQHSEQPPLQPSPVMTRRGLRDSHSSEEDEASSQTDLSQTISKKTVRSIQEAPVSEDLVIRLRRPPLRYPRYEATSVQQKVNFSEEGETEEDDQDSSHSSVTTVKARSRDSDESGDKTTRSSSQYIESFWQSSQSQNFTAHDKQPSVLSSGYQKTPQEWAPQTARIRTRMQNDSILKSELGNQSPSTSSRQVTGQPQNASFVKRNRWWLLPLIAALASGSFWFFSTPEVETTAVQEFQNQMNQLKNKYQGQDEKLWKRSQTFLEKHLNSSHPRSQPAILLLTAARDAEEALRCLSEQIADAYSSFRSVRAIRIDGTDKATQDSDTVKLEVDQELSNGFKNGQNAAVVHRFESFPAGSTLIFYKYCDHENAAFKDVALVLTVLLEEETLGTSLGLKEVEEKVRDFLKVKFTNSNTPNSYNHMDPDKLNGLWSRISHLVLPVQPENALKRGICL
Experiment [10] has as its target Alpha-bungarotoxin (Bungarus multicinctus) (UniProt P60615). Briefly: alpha-bungarotoxin binders on microarray, profiling panel, artefact control for SMM control protein annotation, biochemical, small-molecule microarray, Alexa647 label, 635/667 nm fluorescence (AID 1117). The note with it: alpha-BTX-A647 binding fluorescence, higher = more signal.

Sequence of Alpha-bungarotoxin (Bungarus multicinctus) (P60615 whole entry, looked up): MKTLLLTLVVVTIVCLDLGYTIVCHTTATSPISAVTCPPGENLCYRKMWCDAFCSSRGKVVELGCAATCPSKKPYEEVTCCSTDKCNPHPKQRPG
Sequence of Left-right determination factor 2 (Homo sapiens) (O00292 whole entry, looked up): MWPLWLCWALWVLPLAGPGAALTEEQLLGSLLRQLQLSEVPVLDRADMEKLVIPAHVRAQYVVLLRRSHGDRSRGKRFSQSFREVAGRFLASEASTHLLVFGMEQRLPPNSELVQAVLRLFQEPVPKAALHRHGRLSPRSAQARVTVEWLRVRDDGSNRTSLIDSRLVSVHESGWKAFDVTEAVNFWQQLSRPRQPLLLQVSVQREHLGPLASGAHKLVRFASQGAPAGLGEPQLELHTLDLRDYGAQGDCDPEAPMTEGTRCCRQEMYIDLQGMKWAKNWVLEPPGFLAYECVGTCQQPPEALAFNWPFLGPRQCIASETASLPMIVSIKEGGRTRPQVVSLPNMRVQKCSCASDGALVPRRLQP

Turning to `COC(=O)[C@@]1(Cc2ccc(OC)cc2)[C@H]2c3cc(C(=O)N4CCCC4)n(C[C@H](O)CO)c3C[C@H]2CN1C(=O)c1ccccc1`, the composite z-score in experiment [1] is 0.464; in [3] it was -0.416; in experiment [4], 1.14; in experiment [5], 0.91; in experiment [6], -0.252; in experiment [7] it was 1.17. Further, the figures for the composite z-score in [8], in experiment [9] and in experiment [10] were 1.59, 0.707 and 0.113, respectively. The molecule also showed a z-score in [2] of -0.439.
For `COc1cc(NN2C(C(O)c3ccccc3)C=CC3C(=O)N(c4ccccc4)C(=O)C32)cc(OC)c1OC` (stereo not given), the composite z-score in [1] is 1.49; in experiment [3], 0.265; in experiment [4], 1.36; in [5] it was -0.356; in experiment [6] it was 0.216; in experiment [7], 0.302. Besides, the figures for the composite z-score in [8], in experiment [9] and in experiment [10] were 0.539, 0.804 and 0.585, respectively. In [2], this molecule came in with a z-score of -1.28.
Consider `CCOC(=O)C[C@H]1[C@H](OC(=O)c2cc3ccccc3oc2=O)[C@@H](NC(=O)c2ccc3ccccc3c2)c2cc(OCCCO)ccc2N1C(=O)c1ccccc1`, for which the composite z-score was 1.39 in experiment [1]; 0.129 in experiment [3]; -0.0786 in experiment [4]; -0.337 in experiment [5]; -0.12 in experiment [6]; 0.214 in experiment [7]. For the same molecule, the values for the composite z-score in [8], in experiment [9] and in [10] were -0.0863, 0.739 and 0.43, respectively. In experiment [2], this molecule displayed a z-score of -0.593.
Take `C#C[C@H]1Oc2ccccc2S(=O)(=O)N2CCC[C@@H]12`: the composite z-score is -0.137 in experiment [1]; 0.533 in experiment [3]; -0.982 in experiment [4]; -0.495 in experiment [5]; -0.169 in experiment [6]; 0.0815 in experiment [7]. Moreover, the composite z-score is -0.1 in experiment [8], 0.0849 in [9] and -0.288 in experiment [10]. In experiment [2], this molecule showed a z-score of -0.871.
For the molecule `NC(=O)NCC#Cc1ccc2c(c1)[C@]1(C(=O)N2)[C@H](c2ccccc2OCCO)N2[C@H](c3ccccc3)[C@H](c3ccccc3)OC(=O)[C@H]2[C@@H]1C(=O)N1CCCCCCC1`, the composite z-score is 1.43 in experiment [1]; 1.34 in experiment [3]; 2.9 in experiment [4]; 1.55 in experiment [5]; 1.18 in [6]; 0.728 in [7]. The composite z-score in experiment [8] came out at 3.1; in experiment [9], 4.58; in experiment [10], 3.37. This molecule also showed a z-score in [2] of -0.968.
For `COC(=O)[C@@]1(Cc2ccccc2)[C@H]2c3cc(C(=O)N(C)C)n(Cc4cc(F)c(F)c(F)c4)c3C[C@H]2CN1C(=O)c1ccccc1`, the composite z-score in [1] is 1.28; in experiment [3], -0.762; in [4], 1.39; in experiment [5] it was 0.449; in experiment [6], 0.216; in experiment [7] it was 0.415. Further, the composite z-score in experiment [8] is 1.79; in experiment [9] it was 0.845; in experiment [10], 0.517. The molecule further came in with a z-score in [2] of -1.87.
Turning to `C=CC[C@@]1(C(=O)NCc2ccccc2)N=C(c2ccc(OCCCO)cc2)O[C@@H]1c1ccccc1CN=[N+]=[N-]`, the composite z-score is 1.41 in [1]; -0.511 in [3]; 1.13 in experiment [4]; 0.429 in experiment [5]; 0.0676 in experiment [6]; 0.448 in [7]. Besides, the values for the composite z-score in [8], in experiment [9] and in [10] were 0.622, 1.1 and 1.28, respectively. Besides, the z-score in experiment [2] is -2.31.
As for `[N-]=[N+]=NCc1ccccc1[C@@H]1OC(c2ccc(OCCCO)cc2)=N[C@]1(Cc1ccccc1N=[N+]=[N-])C(N)=O`, the composite z-score was 1.43 in [1]; -0.0808 in experiment [3]; 2.02 in [4]; 1.11 in experiment [5]; -0.0478 in [6]; 0.593 in experiment [7]. The composite z-score in [8] was 1.49; in [9], 0.804; in experiment [10], 2.66. This molecule also returned a z-score in experiment [2] of -0.613.
With `C=C(CCCC)C(=O)CC[C@H](OC(C)=O)c1ccc(CO)o1`, the composite z-score in [1] is 0.478; in [3] it was -0.0361; in [4], -0.933; in experiment [5], -1.06; in experiment [6], -0.0182; in [7], 0.13. Also, the composite z-score is -0.196 in experiment [8], 1.43 in experiment [9] and -0.28 in [10]. Also, the z-score in experiment [2] is -0.72.
Regarding `CCCC[C@@H]1C[C@H]1[C@@H](NC(=O)c1ccco1)c1ccccc1`, the composite z-score was -1.35 in experiment [1]; -2.75 in experiment [3]; -0.352 in experiment [4]; 0.479 in [5]; -0.258 in experiment [6]; 0.108 in [7]. Also, the composite z-score in [8] was -0.218; in experiment [9] it was -1.63; in experiment [10] it was -0.703. In [2], this molecule came in with a z-score of -2.26.
Turning to `CC(C)(C)OC(=O)CC[C@@]1(C(=O)NCC(O)CO)N=C(c2ccc(OCCCO)cc2)O[C@@H]1c1ccccc1` (stereo not given in full), the composite z-score in experiment [1] was 1.36; in [3], -0.452; in experiment [4], -0.0155; in [5], 0.924; in experiment [6], -0.0685; in experiment [7], 0.223. Also, the composite z-score was 0.487 in experiment [8], 3.12 in [9] and 1.04 in [10]. The z-score in experiment [2] stood at 0.821.
As for `C=CCOC(=O)[C@@H]1[C@H]2C(=O)O[C@H](c3ccccc3)[C@H](c3ccccc3)N2[C@H](c2ccc(OCCOC(=O)[C@H]3C[C@H]4C(=O)N[C@@H](CCCC[N+](C)(C)C)C(=O)N4[C@H]3c3cccc(OCCO)c3)cc2)[C@@]12C(=O)Nc1ccc(I)cc12`, the composite z-score in experiment [1] was 1.14; in [3] it was 1.08; in [4], 0.38; in [5], -0.0134; in experiment [6], -0.091; in [7] it was -0.153. Besides, the composite z-score in [8] was -0.033; in experiment [9], 0.896; in experiment [10], 0.642. For the same molecule, the z-score in [2] is -1.29.
As for `CO[C@H]1O[C@H](CO)[C@@H](OC(=O)Nc2cccc(F)c2)[C@H](OC(=O)Nc2ccccc2-c2ccccc2)[C@@H]1OC(=O)Nc1ccccc1-c1ccccc1`, the composite z-score in experiment [1] is 1.16; in [3], 0.343; in [4], 1.95; in experiment [5], 0.283; in experiment [6], 0.0825; in experiment [7], 0.0684. Moreover, the composite z-score is -0.268 in experiment [8], 1.47 in experiment [9] and 1.96 in experiment [10]. The molecule also showed a z-score in experiment [2] of -3.61.
In the case of `O=C1c2ccccc2[C@](Cc2ccccc2I)(C(=O)O)[C@H](c2ccc(CO)cc2)N1Cc1ccccc1C(F)(F)F`, the composite z-score in [1] was 1.46; in [3] it was -0.422; in experiment [4], 1.08; in [5], -0.604; in experiment [6] it was -0.0006; in experiment [7], -0.0382. The composite z-score in experiment [8] was 0.689; in [9] it was -0.0086; in experiment [10], 1.58. Also, the z-score in experiment [2] is -0.702.
Consider `Cc1ccc(S[C@]2(C(=O)NCCCN(C)C)CC(=O)N(C(C)C)[C@@H]2c2ccc(CO)cc2I)cc1`, for which the composite z-score is -0.257 in experiment [1]; -0.829 in [3]; 0.314 in [4]; 0.344 in [5]; -0.0748 in experiment [6]; -0.0035 in experiment [7]. Also, the composite z-score in [8] is -0.487; in experiment [9], 0.309; in [10] it was 0.397. Also, the z-score in experiment [2] was -2.53.
Take `C=CCC(OC(C)=O)[C@@H]1[C@@H](N(Cc2ccc(-c3cccc(C(F)(F)F)c3)o2)C(=O)c2ccc(C)cc2)c2cc(OCCCO)ccc2N1C(=O)c1ccc2ccccc2n1` (stereo not given in full): the composite z-score in experiment [1] was -0.172; in experiment [3], 0.435; in experiment [4], -0.619; in experiment [5], -0.253; in experiment [6] it was -0.0478; in [7] it was 0.278. Also, the composite z-score in [8] was 0.276; in experiment [9], -0.0885; in experiment [10], 1.31. The molecule also returned a z-score in experiment [2] of -0.462.
`Oc1ccc2cc[n+](Cc3cccc(OC(F)(F)F)c3)cc2c1`: the composite z-score is -0.112 in experiment [1]; 0.939 in experiment [3]; -0.582 in experiment [4]; -0.77 in experiment [5]; -0.152 in experiment [6]; 0.0515 in experiment [7]. For the same molecule, the composite z-score is -0.85 in experiment [8], -0.0554 in [9] and 0.266 in experiment [10]. This molecule also returned a z-score in [2] of -0.114.
